# Bioassay records as filed in PubChem BioAssay.
# An excerpt weighted towards active compounds, which were near 9% of everything screened.
# IMPase cell inh: qHTS Assay for Identifying the Cell-Membrane Permeable IMPase Inhibitors | Inositol monophosphatase 1 (Rattus norvegicus), P97697 | CHO-M1 cells, IP1 accumulation, HTRF TR-FRET ratio | inhibition (IP1 accumulation), % at 46.1 µM | 120,000 tested, under 10 active | AID 901, 2007; active = well fitted curve in the direction sought with a large enough effect in the signal ratio, not every such curve was filed as active; inconclusive = small, poorly fitted or top-dose-only effect, or a change in a side signal; inactive = no such curve, though single readings can be large or run the other way; the % refers to the signal ratio;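 also: cells stimulated with carbachol in lithium chloride buffer; plate controls were DMSO basal wells for no effect and reference inhibitor wells for full effect; higher means more IMPase inhibition seen as more IP1 and lower FRET ratio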
# Target sequence (P97697 whole entry, looked up): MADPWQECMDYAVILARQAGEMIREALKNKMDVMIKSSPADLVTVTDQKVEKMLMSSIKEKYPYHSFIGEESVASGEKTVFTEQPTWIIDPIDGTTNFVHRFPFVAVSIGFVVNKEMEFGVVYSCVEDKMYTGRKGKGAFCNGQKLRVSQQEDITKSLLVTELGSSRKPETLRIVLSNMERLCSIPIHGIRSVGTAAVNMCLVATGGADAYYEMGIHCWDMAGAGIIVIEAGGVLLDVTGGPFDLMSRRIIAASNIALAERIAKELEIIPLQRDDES
#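 Seeded CHO-M1 cells were dosed with compound at up to 46 uM, stimulated with carbachol for 30 min, then lysed in IP-One detection reagents. Higher IP1 lowers the TR-FRET signal.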
# ALDH1A1 block: qHTS Assay for Inhibitors of Aldehyde Dehydrogenase 1 (ALDH1A1); Aldehyde dehydrogenase 1A1 (Homo sapiens), P00352; Purified ALDH1A1, NADH fluorescence, propionaldehyde substrate; AID 1030, 2008; Potency, µM (series often up to 75.3 µM), for inactives: at the top dose activity, negative = inhibition, actives largely listed as inhibitors; 7.3% of 220,000 active;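 also: potency is read from the fitted curve at half-maximal effect; plate controls were no enzyme wells and a reference inhibitor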
# HPGD block: qHTS Assay for Inhibitors of HPGD (15-Hydroxyprostaglandin Dehydrogenase); 15-hydroxyprostaglandin dehydrogenase [NAD(+)] (Homo sapiens), P15428; purified HPGD, NADH fluorescence kinetic, PGE2 substrate; Potency, µM, for inactives: at the top dose activity change, negative = inhibition, most hits filed as inhibitors; 4.3% of 150,000 active; AID 894, 2007; also: potency is read from the fitted curve at half-maximal effect
# Target sequence (P15428 whole entry, looked up): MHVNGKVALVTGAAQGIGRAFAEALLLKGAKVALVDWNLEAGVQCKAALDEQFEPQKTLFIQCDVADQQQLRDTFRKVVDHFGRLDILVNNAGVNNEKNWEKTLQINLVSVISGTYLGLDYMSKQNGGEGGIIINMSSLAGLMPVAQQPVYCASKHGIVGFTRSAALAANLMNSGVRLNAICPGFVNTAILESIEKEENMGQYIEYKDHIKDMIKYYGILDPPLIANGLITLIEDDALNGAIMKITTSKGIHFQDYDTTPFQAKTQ
#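 20 nM HPGD preincubated 15 min at room temperature with compound in 50 mM Tris-HCl pH 8, 0.01% Tween 20. Started with 1 mM NAD+ and 30 uM prostaglandin E2; NADH fluorescence (360/450 nm) read 5 times over 30-s intervals, last minus first.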
# Starred values were filed as active, the others as inactive; ? = inconclusive; · = not tested or not shown; [ ] = another dose, or the depositor's remark. Unless noted, calls follow the shape of the dose curve; as a rule, active = well fitted inhibition curve with a large enough effect (not every such curve was filed as active); inconclusive = small, poorly fitted or top-dose-only effect, or another doubt; inactive = no such curve, though single readings can be large or run the other way. Unless noted, % is scaled to controls: 0 for no effect and ±100 for the full control effect.
SMILES,IMPase cell inh,ALDH1A1 block,HPGD block
CCn1c(-c2ccc(C)cc2)n[nH]c1=S,-0.8,-4.4%,-18.4%
Cc1ccc(C)n1-c1ccc(C(=O)N2CCOCC2)cc1,-2.9,?,?
COc1cc(/C=C2\SC(c3ccc(C)cc3)=NC2=O)cc(OC)c1O,45.1,?,22.4µM*
CCOc1ccccc1C(=O)Nc1cc(C(=O)NCC(C)C)ccc1Cl,·,10.1%,·
COCCSc1nnc(NC(=O)Cc2cccs2)s1,-4.5,1.4%,-20.8%
Cc1ccc(C(CC(=O)NCC2(c3ccccc3)CCCC2)c2ccccc2)c(O)c1 (stereo not given),24.6,·,·
CC1=CC(=O)C2=C(C)C[C@@H]3OC(=O)[C@@H](C)[C@H]3C=C12,·,3.2%,-4.1%
CCCCNC(=S)NNC(=O)CCn1nc(C)c(Br)c1C,?,-5.2%,-13.2%
O=C(NCc1cccnc1)c1sc2cc(Cl)ccc2c1Cl,-6.7,2.4%,?
Cc1cc(-c2n[nH]c(=S)n2CC(C)C)cs1,·,-0.5%,-14.7%
Cc1cccc(N2C(=O)CN(Cc3sccc3C)C2=S)c1,·,-0.8%,14.1µM*
COc1ccc(C2(CNC(=O)/C=C\c3ccco3)CCCC2)cc1OC,4.1[1.84 µM],3.55µM*,?
O=S(=O)(c1ccccc1)c1nc(-c2ccc(F)cc2)oc1NCc1ccccc1,2.2,·,·
O=C(NC(Cc1c[nH]c2ccccc12)C(=O)N/N=C/c1ccc(Cl)cc1)c1cccs1 (stereo not given),·,-14.0%,·
Cc1nnc(C)c2c(C)n(-c3ccc(Br)cc3)c(C)c12,-4.1,4.2%,2.3%
S=C(Nc1ccc(Cl)cc1Cl)N1CCCCC1,·,-7.7%,-6.7%
CC(C)Nc1nnc(SCC(=O)Nc2ccc3c(c2)C(=O)c2ccccc2C3=O)s1,·,7.94µM*,-19.4%
O=C(c1ccccc1)c1ccccc1N1C(=O)C=CC1=O,·,3.16µM*,·
C/C(=N\NC(=O)c1ccccc1)c1ccc(N2CCCCC2)cc1,·,-8.3%,-4.4%
COc1ccc(NS(=O)(=O)c2cccc(N/C(=N\S(=O)(=O)c3ccccc3)c3ccc(F)cc3)c2)cc1,·,4.0%,-26.0%
Cc1cc(NC(=O)CSc2nnc(NC(=O)C3CC(=O)N(c4ccccc4)C3)s2)no1 (stereo not given),·,-2.1%,-13.2%
Cc1cccc(-n2cc(CNCCN3CCOC3=O)c(-c3cccc(F)c3)n2)c1,·,0.4%,·
O=C(CSCc1c(Cl)cccc1Cl)NCc1ccco1,7.2,?,8.91µM*
Cc1cc(C)cc(C(=O)NN2CCN(C)CC2)c1,·,1.5%,·
CCN(CC)S(=O)(=O)c1ccc(N=Nc2c(C)[nH]n(C(N)=S)c2=O)cc1,8.5,7.94µM*,35.5µM*
SMILES,IMPase cell inh,ALDH1A1 block,HPGD block
CC(C)C1CCC(C(=O)NC(Cc2ccccc2)C(=O)O)CC1 (stereo not given),·,-1.8%,-3.0%
CCN1C(=O)/C(=C/c2ccc(C)o2)N(C)C1=S,-7.4,1.58µM*,?
CN(C)CCCn1c(SCC(=O)Nc2sc3c(c2C#N)CCCC3)nnc1-c1ccncc1,6.1,7.08µM*,5.9%
O=C(NC1CCCCC1)/C(=C/c1ccc(Cl)cc1)NC(=O)c1ccccc1,-0.7,·,·
O=C(O)CSSCC(=O)O,·,-3.9%[13.5 µM],-3.4%
Cn1cccc1C(=O)N1CCC2(CCCN(c3ccccn3)C2)CC1,·,?,-25.8%
COc1ccc2cc(C(=O)OC(C)C)sc(=O)c2c1OC,4.6,5.01µM*,?
CNC(=O)[C@]1(C)C[C@H]1[C@H](NC(=O)[C@]1(C)C[C@H]1[C@H](NC(=O)OCc1ccccc1)c1ccccc1)c1ccccc1,·,-14.6%,-8.0%
COC(=O)c1c(O)cc(=O)n2c1CCCCC2,·,1.78µM*,·
O=C(Nc1ccccc1)N1CC2(CCN(C(=O)c3cnccn3)CC2)C1,·,13.2%,-7.6%
CC12CCC(c3c(C(=O)Nc4nccs4)nn(-c4ccccc4)c31)C2(C)C (stereo not given),-4.1,3.98µM*,-21.2%
C/C=C/C(=O)Nc1cccc(C(F)(F)F)c1,-3.2,12.9%,4.6%
Cc1ccnc(NC(c2cccnc2)c2ccc3cccnc3c2O)c1 (stereo not given),·,10µM*,·
Nc1ccccc1[N+](=O)[O-],·,10.6%,-5.7%
COC(=O)c1ccc(OC(=O)c2cccnc2)cc1,·,1.7%,-0.7%
CCc1ccc(NC(=O)CCc2nc3ccccc3[nH]2)cc1,·,-2.4%,·
O=C(c1cc2ccccc2o1)N1CCC(N2CCC(C(=O)N3CCCC3)CC2)CC1,·,-4.4%,·
Cc1ccc(S(=O)(=O)C2CS(=O)(=O)CC2O)cc1 (stereo not given),-0.4,3.0%,-6.8%
Cc1ccc(N2C(=O)CS(=O)C(c3ccccc3)C2=O)cc1C (stereo not given),·,3.55µM*,·
CC[N+](CC)(CCNC(=O)C(=O)NCC[N+](CC)(CC)Cc1ccccc1Cl)Cc1ccccc1Cl,13.5,3.6%,-4.0%
CN(C)S(=O)(=O)Oc1cc(Cl)ccc1C(=O)Nc1ccc(F)cc1F,·,-10.8%,·
Cc1ccc(OCC(=O)c2ccc3c(c2)CCCC3)cc1C,-1.1,-1.4%,31.6µM*
O=C(COc1ncnc2ccc(Br)cc12)NCc1ccc2c(c1)OCO2,-15.6,-0.7%,-3.9%
CCCC(=O)Nc1sc(C(=O)Nc2cccc(N)c2)c(C)c1C(=O)OC,·,0.1%,·
CCOC(=O)c1cnc(SCC(=O)Nc2cc(OC)cc(OC)c2)nc1N,5.5,-11.0%,0.6%
SMILES,IMPase cell inh,ALDH1A1 block,HPGD block
CC(C(=O)Nc1ccccn1)N1C(=O)C2C3C=CC(C3)C2C1=O (stereo not given),0.1,25.1µM*,·
CN(CC(=O)OCC(=O)c1c(N)n(C)c(=O)n(C)c1=O)S(=O)(=O)c1ccc(Cl)cc1,-9.3,6.7%,·
COCCn1nnnc1C(c1ccc(OC)cc1OC)N1CCN(c2ccccc2F)CC1 (stereo not given),6.0,-9.0%,·
COc1ccc2cnn(-c3ccccc3)c(=O)c2c1OC,-4.0,-14.3%,-16.9%
Cc1ccsc1CN1CC(=O)N(c2c(C)cccc2C)C1=S,·,5.9%,·
CC(=O)N1CC[n+]2c(-c3ccc(Cl)cc3)csc21,·,?,17.8µM*
CC(C)OC(=O)CSc1nnc(-c2ccncc2)n1N,-2.7,4.5%,-2.7%
CCOC(=S)N/C(=N\S(=O)(=O)c1ccccc1)c1ccccc1,12.5,11.2µM*,?
Cc1cc(C)cc(NC(=O)C(=O)NC(C)c2ccccc2)c1 (stereo not given),-6.7,·,·
COc1ccc(CNC(=O)CN(Cc2ccccc2)S(=O)(=O)c2ccc(Cl)cc2)cc1,-0.5,?,-13.6%
